Test results published in the supplement of paper PMC10849652.
Of roughly 7,900 targets only a part is listed; those with a hit were picked by preference. About 0.6% of all pairs of compound and target were hits. A number with no mark means an inactive call.

Tests used:
Assay in all cases: log2 fold change, soluble protein after heating vs DMSO (PISA); higher = thermal stabilisation; K562 cells, 10 uM, 30 min; active = over 0.2 and 3.5 SD of the protein, either way, in both replicates (recomputed)
[1] = compound: NC(=O)Nc1cc(-c2cccc(F)c2)sc1C(=O)N[C@H]1CCCNC1
Outline: (§1)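 K562 cells at 2×10^6 cells/mL were treated with 10 μM compound for 30 min. Aliquots were heated for 3 min across 48°C-58°C, pooled, and extracted in PBS with 0.5% NP-40 at 4°C; soluble protein was the supernatant after 21,000xg for 90 min. Soluble protein was quantified by TMTpro 16plex LC-MS/MS with channel sums equalised, and reported as log2 fold change in thermal stability against DMSO controls, with values from duplicates.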

[2] = compound: NC(=O)c1cnc(N[C@@H]2CCCC[C@@H]2N)nc1Nc1cccc(-n2nccn2)c1
Outline: as §1

[3] = compound: NC1(c2ccc(-c3nc4ccn5c(=O)[nH]nc5c4cc3-c3ccccc3)cc2)CCC1
Outline: as §1

[4] = compound: NCC(=O)Nc1ccc(-n2nc(C(F)(F)F)cc2-c2ccc3c(ccc4ccccc43)c2)cc1
Outline: as §1

entinostat = compound: Nc1ccccc1NC(=O)c1ccc(CNC(=O)OCc2cccnc2)cc1 [entinostat]
Outline: as §1

vorinostat = compound: O=C(CCCCCCC(=O)Nc1ccccc1)NO [vorinostat]
Outline: as §1

citarinostat = compound: O=C(CCCCCCNC(=O)c1cnc(N(c2ccccc2)c2ccccc2Cl)nc1)NO [citarinostat]
Outline: as §1

silmitasertib = compound: O=C(O)c1ccc2c(c1)nc(Nc1cccc(Cl)c1)c1ccncc12 [silmitasertib]
Outline: as §1

[5] = compound: O=C1NC(=O)C(c2cnc3ccccn23)=C1c1cn2c3c(cc(F)cc13)CN(C(=O)N1CCCCC1)CC2
Outline: as §1

[6] = compound: c1cc(OCCN2CCCCC2)cc(-c2n[nH]c3ccc(-c4nnc[nH]4)cc23)c1
Outline: as §1

entospletinib = compound: c1cn2cc(-c3ccc4cn[nH]c4c3)nc(Nc3ccc(N4CCOCC4)cc3)c2n1 [entospletinib]
Outline: as §1

Chain of UniProt P46063 (P46063 whole entry, looked up): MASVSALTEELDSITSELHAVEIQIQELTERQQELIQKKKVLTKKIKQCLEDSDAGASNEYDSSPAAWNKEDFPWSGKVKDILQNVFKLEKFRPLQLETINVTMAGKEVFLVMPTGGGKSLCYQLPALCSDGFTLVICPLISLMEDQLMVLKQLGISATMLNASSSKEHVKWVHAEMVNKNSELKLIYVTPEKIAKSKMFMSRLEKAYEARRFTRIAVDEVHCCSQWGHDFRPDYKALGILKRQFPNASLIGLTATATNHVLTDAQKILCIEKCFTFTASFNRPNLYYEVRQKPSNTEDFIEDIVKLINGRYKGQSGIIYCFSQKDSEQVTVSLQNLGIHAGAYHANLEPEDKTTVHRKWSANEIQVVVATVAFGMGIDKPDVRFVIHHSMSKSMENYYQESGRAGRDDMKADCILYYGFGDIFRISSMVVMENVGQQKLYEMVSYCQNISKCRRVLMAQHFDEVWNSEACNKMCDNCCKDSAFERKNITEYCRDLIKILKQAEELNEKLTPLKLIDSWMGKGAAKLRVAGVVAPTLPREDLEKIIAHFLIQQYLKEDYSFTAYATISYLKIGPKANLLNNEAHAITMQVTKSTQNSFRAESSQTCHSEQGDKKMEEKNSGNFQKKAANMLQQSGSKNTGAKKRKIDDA
Chain of UniProt Q8WXD2 (Q8WXD2 whole entry, looked up): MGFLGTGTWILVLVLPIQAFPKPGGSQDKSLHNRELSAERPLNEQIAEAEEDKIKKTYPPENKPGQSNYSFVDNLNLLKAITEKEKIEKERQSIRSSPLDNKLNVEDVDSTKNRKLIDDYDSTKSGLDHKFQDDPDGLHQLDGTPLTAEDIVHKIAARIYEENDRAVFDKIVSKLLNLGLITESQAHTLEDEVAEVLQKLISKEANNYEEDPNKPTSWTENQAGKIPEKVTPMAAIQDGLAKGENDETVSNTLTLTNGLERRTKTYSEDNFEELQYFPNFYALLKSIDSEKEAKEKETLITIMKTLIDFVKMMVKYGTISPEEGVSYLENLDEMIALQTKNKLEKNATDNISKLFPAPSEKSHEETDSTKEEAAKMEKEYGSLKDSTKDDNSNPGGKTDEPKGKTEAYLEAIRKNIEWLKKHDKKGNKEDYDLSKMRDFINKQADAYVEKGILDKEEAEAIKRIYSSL
Chain of UniProt Q86VR2 (Q86VR2 whole entry, looked up): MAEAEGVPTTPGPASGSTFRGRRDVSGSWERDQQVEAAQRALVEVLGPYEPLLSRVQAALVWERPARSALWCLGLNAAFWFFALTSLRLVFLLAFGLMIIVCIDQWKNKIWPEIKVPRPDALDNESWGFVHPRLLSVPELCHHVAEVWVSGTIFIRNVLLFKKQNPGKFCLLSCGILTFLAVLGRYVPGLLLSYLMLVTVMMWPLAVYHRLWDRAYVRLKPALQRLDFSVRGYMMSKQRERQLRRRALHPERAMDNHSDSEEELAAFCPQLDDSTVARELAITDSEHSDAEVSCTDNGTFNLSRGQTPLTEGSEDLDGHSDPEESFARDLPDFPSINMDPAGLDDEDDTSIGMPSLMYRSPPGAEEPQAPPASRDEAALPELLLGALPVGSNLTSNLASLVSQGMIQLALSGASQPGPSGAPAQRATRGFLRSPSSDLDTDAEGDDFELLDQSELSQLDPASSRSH
Chain of UniProt O00584 (O00584 whole entry, looked up): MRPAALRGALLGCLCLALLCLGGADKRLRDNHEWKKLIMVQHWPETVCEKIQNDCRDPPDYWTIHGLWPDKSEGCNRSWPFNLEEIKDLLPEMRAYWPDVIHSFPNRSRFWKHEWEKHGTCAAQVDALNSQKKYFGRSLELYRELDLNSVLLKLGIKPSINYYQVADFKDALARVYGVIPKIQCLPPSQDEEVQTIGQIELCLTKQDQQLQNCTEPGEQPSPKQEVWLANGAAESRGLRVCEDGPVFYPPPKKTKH
Chain of UniProt Q9H4A4 (Q9H4A4 whole entry, looked up): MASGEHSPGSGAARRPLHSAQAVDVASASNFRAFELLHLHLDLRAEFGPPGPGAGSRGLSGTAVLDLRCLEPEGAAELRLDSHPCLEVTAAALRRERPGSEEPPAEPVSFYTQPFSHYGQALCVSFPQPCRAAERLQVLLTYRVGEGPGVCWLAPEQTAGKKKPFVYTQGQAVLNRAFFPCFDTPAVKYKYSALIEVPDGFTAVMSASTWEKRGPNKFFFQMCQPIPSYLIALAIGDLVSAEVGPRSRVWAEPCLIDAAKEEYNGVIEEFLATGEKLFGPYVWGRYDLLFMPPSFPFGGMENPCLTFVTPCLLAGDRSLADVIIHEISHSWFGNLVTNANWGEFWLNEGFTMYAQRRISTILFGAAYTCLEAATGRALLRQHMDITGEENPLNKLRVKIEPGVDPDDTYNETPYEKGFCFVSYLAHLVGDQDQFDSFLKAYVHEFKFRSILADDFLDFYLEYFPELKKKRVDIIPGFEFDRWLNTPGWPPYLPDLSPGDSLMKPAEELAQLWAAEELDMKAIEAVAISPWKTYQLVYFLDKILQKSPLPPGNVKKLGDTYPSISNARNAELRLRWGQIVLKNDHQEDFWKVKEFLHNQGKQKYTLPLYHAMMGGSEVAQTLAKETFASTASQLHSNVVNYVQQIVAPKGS
Chain of UniProt Q9NX18 (Q9NX18 whole entry, looked up): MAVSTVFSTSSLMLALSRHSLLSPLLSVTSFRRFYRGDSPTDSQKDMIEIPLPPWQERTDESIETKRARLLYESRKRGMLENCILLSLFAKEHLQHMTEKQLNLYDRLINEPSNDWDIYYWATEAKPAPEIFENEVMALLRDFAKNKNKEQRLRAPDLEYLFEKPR
Chain of UniProt Q5TA31 (Q5TA31 whole entry, looked up): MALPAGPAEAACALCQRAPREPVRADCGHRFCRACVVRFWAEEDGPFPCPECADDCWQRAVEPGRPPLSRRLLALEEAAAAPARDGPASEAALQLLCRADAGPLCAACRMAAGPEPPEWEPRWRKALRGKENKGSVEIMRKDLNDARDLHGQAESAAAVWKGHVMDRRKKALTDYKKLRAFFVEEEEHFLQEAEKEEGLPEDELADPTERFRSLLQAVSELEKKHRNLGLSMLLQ
Chain of UniProt Q8IZV5 (Q8IZV5 whole entry, looked up): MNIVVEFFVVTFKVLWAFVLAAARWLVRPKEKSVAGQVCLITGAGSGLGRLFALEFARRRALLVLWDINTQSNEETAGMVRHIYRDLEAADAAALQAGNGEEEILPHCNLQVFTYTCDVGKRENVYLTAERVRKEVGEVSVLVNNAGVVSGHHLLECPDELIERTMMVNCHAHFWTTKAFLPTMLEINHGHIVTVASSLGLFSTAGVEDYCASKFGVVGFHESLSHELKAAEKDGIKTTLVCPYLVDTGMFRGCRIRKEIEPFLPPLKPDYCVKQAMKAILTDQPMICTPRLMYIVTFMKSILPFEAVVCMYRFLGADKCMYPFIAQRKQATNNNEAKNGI
Chain of UniProt O75116 (O75116 whole entry, looked up): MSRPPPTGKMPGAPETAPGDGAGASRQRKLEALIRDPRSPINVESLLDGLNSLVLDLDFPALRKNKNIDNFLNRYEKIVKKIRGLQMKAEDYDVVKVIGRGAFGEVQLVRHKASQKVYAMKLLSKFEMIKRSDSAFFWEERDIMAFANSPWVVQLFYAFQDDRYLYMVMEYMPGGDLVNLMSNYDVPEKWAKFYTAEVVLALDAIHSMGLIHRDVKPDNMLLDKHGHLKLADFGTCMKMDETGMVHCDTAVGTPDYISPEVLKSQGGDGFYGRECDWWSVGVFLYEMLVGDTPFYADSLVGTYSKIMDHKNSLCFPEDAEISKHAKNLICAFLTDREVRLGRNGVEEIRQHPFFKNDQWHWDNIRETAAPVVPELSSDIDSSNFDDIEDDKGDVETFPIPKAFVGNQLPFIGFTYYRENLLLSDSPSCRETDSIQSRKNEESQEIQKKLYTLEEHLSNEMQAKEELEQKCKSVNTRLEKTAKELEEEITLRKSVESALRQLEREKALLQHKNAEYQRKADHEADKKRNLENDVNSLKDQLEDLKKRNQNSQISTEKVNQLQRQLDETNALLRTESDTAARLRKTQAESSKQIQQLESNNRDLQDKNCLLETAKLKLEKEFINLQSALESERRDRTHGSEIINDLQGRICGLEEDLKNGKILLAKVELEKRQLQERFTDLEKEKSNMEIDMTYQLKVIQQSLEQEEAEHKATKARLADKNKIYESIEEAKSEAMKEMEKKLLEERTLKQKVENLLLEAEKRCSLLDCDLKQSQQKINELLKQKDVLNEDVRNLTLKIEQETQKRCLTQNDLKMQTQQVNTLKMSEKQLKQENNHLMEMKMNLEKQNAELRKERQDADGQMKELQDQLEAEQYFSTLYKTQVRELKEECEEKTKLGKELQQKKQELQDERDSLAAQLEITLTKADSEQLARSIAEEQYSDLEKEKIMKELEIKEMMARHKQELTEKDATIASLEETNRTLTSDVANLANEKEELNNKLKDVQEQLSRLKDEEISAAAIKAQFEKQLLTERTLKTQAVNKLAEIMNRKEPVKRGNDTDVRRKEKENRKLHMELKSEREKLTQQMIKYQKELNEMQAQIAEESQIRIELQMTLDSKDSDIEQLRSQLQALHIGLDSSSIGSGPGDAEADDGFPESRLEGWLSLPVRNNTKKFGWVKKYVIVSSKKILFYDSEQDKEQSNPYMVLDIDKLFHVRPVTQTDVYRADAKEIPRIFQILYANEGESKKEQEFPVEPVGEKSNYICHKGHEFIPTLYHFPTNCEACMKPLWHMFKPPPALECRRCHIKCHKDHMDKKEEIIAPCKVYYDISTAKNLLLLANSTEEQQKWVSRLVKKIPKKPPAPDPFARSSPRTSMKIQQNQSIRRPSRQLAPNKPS
Chain of UniProt Q5VZM2 (Q5VZM2 whole entry, looked up): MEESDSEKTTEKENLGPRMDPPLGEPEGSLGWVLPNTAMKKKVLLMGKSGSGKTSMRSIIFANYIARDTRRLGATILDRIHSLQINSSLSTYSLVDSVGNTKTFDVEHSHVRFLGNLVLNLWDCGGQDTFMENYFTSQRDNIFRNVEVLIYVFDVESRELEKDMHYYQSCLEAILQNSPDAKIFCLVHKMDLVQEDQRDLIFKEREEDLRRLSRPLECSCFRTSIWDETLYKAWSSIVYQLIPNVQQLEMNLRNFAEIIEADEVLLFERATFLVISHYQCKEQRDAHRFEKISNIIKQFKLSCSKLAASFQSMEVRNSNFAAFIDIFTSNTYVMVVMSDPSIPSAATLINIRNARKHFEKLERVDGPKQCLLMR

Target	log2 fold change [1]	log2 fold change [2]	log2 fold change [3]	log2 fold change [4]	log2 fold change (entinostat)	log2 fold change (vorinostat)	log2 fold change (citarinostat)	log2 fold change (silmitasertib)	log2 fold change [5]	log2 fold change [6]	log2 fold change (entospletinib)
SDHAF2 (UniProt Q9NX18)	-0.005	0.156	-0.089	-0.007	-0.04	-0.156	-0.026	-0.007	-0.101	-0.015	0.001
RNF187 (UniProt Q5TA31)	0.004	-0.056	-0.033	0.07	-0.019	0.095	0.054	0.012	-0.061	0.035	0.027
RNPEP (UniProt Q9H4A4)	-0.001	-0.093	-0.086	-0.027	0.042	0.033	0.018	0.031	-0.017	-0.033	0.004
SEC24A (UniProt O95486)	-0.015	0	-0.108	-0.016	0.016	0.078	0	0.02	-0.092	-0.013	0.024
RAC3 (UniProt P60763)	-0.142	0.067	0.058	-0.002	-0.14	-0.037	-0.007	0.016	-0.083	0.176	0.071
RETREG3 (UniProt Q86VR2)	0.046	-0.033	-0.047	0.048	0.007	-0.045	0.003	0.04	-0.086	-0.03	0.015
SCCPDH (UniProt Q8NBX0)	-0.113	-0.056	0.045	-0.024	-0.071	0.062	0.199	-0.004	0.123	0.33	0.076
RAVER1 (UniProt E9PAU2)	-0.063	-0.35	-0.1	-0.32	0.211	0.207	0.166	-0.022	-0.244	-0.088	0.073
RNASET2 (UniProt O00584)	-0.082	-0.114	-0.285 (active)	-0.033	-0.012	-0.04	0.074	-0.018	-0.048	-0.102	0.05
RECQL (UniProt P46063)	0.034	-0.076	-0.047	-0.033	0.001	0.045	0.092	-0.028	-0.019	-0.03	0.012
SART3, A0A499FI31	-0.011	-0.105	-0.175	-0.054	0.055	0.1	0.098	0.114	-0.136	-0.02	0.023
RPS9 (UniProt P46781)	0.07	0.127	0.202	0.073	-0.058	-0.007	-0.058	0.007	0.076	-0.152	0.042
RAB33B (UniProt Q9H082)	-0.032	0.014	0.037	-0.019	-0.035	-0.021	-0.016	-0.014	-0.048	-0.032	-0.018
SCAF8 isoform 2 (UniProt Q9UPN6)	-0.062	-0.028	-0.086	-0.044	0.053	0.166	0.058	-0.003	-0.098	-0.093	-0.042
RDH10 (UniProt Q8IZV5)	-0.033	-0.017	-0.016	0.015	0.015	-0.069	-0.019	-0.097	-0.039	0.012	0.03
RPS6KA1 isoform 2 (UniProt Q15418)	-0.131	-0.242	-0.205	-0.096	0.06	0.109	0.058	-0.08	-0.099	-0.32	0.026
SCG3 (UniProt Q8WXD2)	0.028	-0.051	0.114	0.061	0.009	0.025	-0.015	-0.029	0.018	-0.098	0.091
RIC8A isoform 3 (UniProt Q9NPQ8)	-0.035	-0.154	-0.126	-0.088	0.192	0.058	0.12	-0.005	0.084	-0.096	0.095
RBM27 (UniProt Q9P2N5)	-0.151	-0.015	-0.058	-0.042	0.044	0.125	0.04	-0.078	-0.056	-0.064	0.054
RRAS2 isoform 4 (UniProt P62070)	-0.068	0.03	0.08	0.038	-0.059	-0.069	0.01	0.048	-0.01	0.013	-0.012
RBM33 (UniProt Q96EV2)	0.019	-0.055	-0.024	0.003	0.027	0.037	0.042	0.038	-0.003	-0.046	0
RRAGB (UniProt Q5VZM2)	0.112	-0.017	-0.317 (active)	0.023	0.012	0.018	-0.006	0.031	0.008	0.05	-0.04
SAFB2 (UniProt Q14151)	0.116	0.084	0.255	0.043	-0.076	-0.016	-0.098	0.119	0.084	-0.038	0.05
RCC1 isoform 2 (UniProt P18754)	-0.084	-0.174	-0.18	-0.066	0.132	0.094	0.026	-0.056	-0.132	-0.024	-0.022
RABGGTA (UniProt Q92696)	0.034	-0.008	-0.257 (active)	0.051	-0.05	0.005	0.038	0.008	0.003	0.027	-0.013
RPS4X (UniProt P62701)	0.088	0.095	0.216	0.088	-0.048	0.005	-0.104	0.014	0.126	-0.204	0.082
RPP25L (UniProt Q8N5L8)	0.003	-0.052	-0.012	-0.032	-0.001	-0.014	-0.08	0.073	0.183	-0.075	0.066
ROCK2 (UniProt O75116)	0.043	-0.044	-0.106	-0.017	0.031	0.08	0.013	0.096	0.017	0.06	-0.049
